# Screens: PubChem, several laboratories
# TMEM16A act = activates or potentiates the mouse TMEM16A chloride channel; Q8BHY3; HEK293 TMEM16A/YFP-H148Q/I152L, iodide quench fluorescence; hits give low values; B-score at 10 µM; 340,000 tested, 0.3% active; AID 623877;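 active = fluorescence-ratio B-score plate-corrected deviation score at least 3 library SD below zero, with starting fluorescence score within 5 deviations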;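 also: channel opened by trigger with iodide after compound preincubation; score built on the fluorescence ratio of max minus min over baseline; more negative score means more quench and so TMEM16A activation or potentiation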
# m5-HT2A agonist = activates the mouse 5-HT2A serotonin receptor; CHO-K1 mHTR2A beta-arrestin complementation, luminescence; percent of 30 µM serotonin response; activation, % at 7.6 µM; 360,000 tested, 0.66% active;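 active = activation above a run cutoff, the mean activation of all tested compounds plus 3 SD, cut at about 14% in these data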;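 also: 0% = plate median of compound wells and 100% = 30 µM serotonin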
# TLR9-MyD88 block = TLR9-MyD88 interaction inhibition. Q9NR96+Q99836. CHO BLA complementation TLR9-MyD88, CCF4 FRET ratio. inhibition, % at 4.98 µM. 340,000 tested, 0.21% active. AID 504734;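 active = inhibition above the mean over all tested compounds plus 3 SD, cut at about 21% in these data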;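 also: 0% = DMSO only wells and 100% = clavulanate BLA inhibitor control wells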
# NOD2-RIPK2 inh = blocks binding of human NOD2 to RIPK2. O43353. CHO BLA complementation NOD2-RIPK2, CCF4 ratio. inhibition, % at 4.98 µM. 360,000 tested, 0.38% active. AID 624267; in the data active = inhibition above about 21%;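 also: 0% = vehicle only and 100% = reference blocker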
# TMEM16A inh = blocks the mouse calcium-activated chloride channel TMEM16A | Q8BHY3 | HEK293 TMEM16A/YFP iodide influx fluorescence, ionomycin | normalized B-score (activity score, 25-100; higher = stronger inhibition) at 10 µM | 310,000 tested, 1.2% active | AID 588511;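 active = ratio plate-corrected score three or more library SD toward inhibition, starting fluorescence score within five deviations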;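 also: score derived from kinetic fluorescence span divided by baseline fluorescence per well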
# TLR4 MyD88 comp = blocks binding of human TLR4 to MyD88 | HeLa CL3-4 TLR4/MyD88 BLA complementation, FRET ratio | inhibition, % at 8.4 µM | 200,000 tested, 0.18% active; in the data active = inhibition above about 25%;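 also: 0% = vehicle and 100% = reference inhibitor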
# Target sequence (O00206 whole entry, looked up): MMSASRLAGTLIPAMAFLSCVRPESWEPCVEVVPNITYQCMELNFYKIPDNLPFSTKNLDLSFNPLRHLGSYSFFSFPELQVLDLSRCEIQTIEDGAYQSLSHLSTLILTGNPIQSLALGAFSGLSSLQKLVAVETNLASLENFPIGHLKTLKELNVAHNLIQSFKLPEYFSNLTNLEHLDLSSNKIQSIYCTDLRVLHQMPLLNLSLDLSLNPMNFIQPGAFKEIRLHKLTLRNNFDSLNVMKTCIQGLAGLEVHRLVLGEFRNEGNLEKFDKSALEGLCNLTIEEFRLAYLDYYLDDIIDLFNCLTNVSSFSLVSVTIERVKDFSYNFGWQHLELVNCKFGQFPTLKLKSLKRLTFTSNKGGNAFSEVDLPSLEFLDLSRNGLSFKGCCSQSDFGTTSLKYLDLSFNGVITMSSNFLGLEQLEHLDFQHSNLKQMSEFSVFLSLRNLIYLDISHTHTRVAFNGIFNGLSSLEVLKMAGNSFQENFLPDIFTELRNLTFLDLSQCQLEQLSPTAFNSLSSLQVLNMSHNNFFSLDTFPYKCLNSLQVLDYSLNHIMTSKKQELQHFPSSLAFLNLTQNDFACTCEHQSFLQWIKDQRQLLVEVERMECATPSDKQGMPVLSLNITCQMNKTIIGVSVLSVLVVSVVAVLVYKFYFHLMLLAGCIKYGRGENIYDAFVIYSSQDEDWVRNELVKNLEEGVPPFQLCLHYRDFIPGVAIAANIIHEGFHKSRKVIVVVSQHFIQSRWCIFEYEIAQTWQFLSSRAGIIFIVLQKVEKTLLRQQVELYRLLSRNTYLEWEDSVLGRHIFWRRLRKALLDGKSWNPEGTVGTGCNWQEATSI
# Target sequence (Q99836 whole entry, looked up): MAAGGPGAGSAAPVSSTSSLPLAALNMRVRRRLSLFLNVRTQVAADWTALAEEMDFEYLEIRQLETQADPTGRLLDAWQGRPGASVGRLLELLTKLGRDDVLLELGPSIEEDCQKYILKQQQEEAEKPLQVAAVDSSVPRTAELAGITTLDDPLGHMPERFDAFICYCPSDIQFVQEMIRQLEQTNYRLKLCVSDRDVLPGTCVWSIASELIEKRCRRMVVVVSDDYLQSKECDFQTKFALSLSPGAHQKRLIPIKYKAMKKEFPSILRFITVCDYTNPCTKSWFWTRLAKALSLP
# TMEM16A reconf = reconfirmed blocker of mouse TMEM16A calcium-activated chloride channel. AID 652189. 2,300 tested, 39% active. inhibition, % at 10 µM. HEK293 TMEM16A/YFP-H148Q, iodide quench fluorescence; ionomycin added to raise cell calcium. shares compounds with TMEM16A inh;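 active = mean duplicate percent inhibition, scaled so buffer wells are 0 and the reference blocker 100, over three buffer SD above buffer mean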
# TMEM16A Ca cntr = alters calcium mobilization in TMEM16A HEK293 cells, counter-screen; TMEM16A/YFP HEK293, Fluo4 calcium mobilization; AID 652231; shares compounds with TMEM16A inh; 2,300 tested, 2% active; calcium response (% of ionomycin), % at 10 µM;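 active = duplicate-averaged calcium signal over 20% of the ionomycin maximum, relative to buffer baseline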;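 also: each well's signal is peak minus trough fluorescence divided by its pre-addition baseline; 0% = buffer wells and 100% = ionomycin wells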
# YFP-HEK293 quench = parental YFP-HEK293 iodide quench counter-screen activity | shares compounds with TMEM16A inh | ionomycin | YFP ratio F(max-min)/F0 at 10 µM | 2,300 tested, under 10 active;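 active = yellow fluorescent protein signal ratio exceeding the buffer control mean by over 5 SD of those controls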;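 also: ratio is mean of duplicate wells from kinetic YFP trace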
# ClC-1 rat inh = rat ClC-1 inhibition, TMEM16A specificity screen. shares compounds with TMEM16A inh. CHO ClC-1-YFP, iodide influx fluorescence quench; iodide control reads 0, buffer control 100. ratio percent, % at 10 µM. 2,300 tested, under 10 active;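 active = duplicate-mean ratio percent above the mean of iodide-only control wells, which defines zero, plus 5 of their SD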;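 also: higher percent means stronger block of ClC-1 iodide influx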
# OPRM1 ag = OPRM1 agonism in mouse HTR2A counterscreen. shares compounds with m5-HT2A agonist. U2OS OPRM1 beta-arrestin PathHunter, luminescence; DMSO 0%, DAMGO 9.3 µM 100%. activation, % at 9.3 µM. 2,300 tested, 5.3% active. AID 624380;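 active = mean activation above the mean of DMSO-only wells plus 3 SD, cut at about 0.5% in these data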
# m5-HT2A ag conf = confirmation of mouse HTR2A serotonin receptor agonists | CHO-K1 PathHunter beta-arrestin recruitment, luminescence; DMSO 0%, 30 µM serotonin 100% | activation, % at 7.6 µM | shares compounds with m5-HT2A agonist | AID 624381 | 2,300 tested, 19% active;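 active = mean activation across triplicates above the hit threshold derived in the original primary screen, cut at about 15% in these data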
# NOD2-RIPK2 conf = confirmation of human NOD2-RIPK2 interaction inhibitors; inhibition, % at 4.98 µM; 1,200 tested, 70% active; CHO cells, NOD2-RIPK2 BLA complementation, CCF4 FRET; AID 624370; shares compounds with NOD2-RIPK2 inh;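 active = mean inhibition across replicates above a set limit taken from the earlier primary screen, cut at about 21% in these data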;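 also: 0% = DMSO-only wells and the high end = clavulanate BLA-blocked wells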
# BLA counter = counter-screen for NOD2-RIPK2 interaction inhibitors: BLA reporter | shares compounds with NOD2-RIPK2 inh | CHO BLA reporter, CCF4 FRET ratio, counterscreen | inhibition, % at 4.98 µM | 1,200 tested, 57% active | AID 624371;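 active = mean inhibition above the low-control mean inhibition plus three low-control SD, cut at about 11% in these data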;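 also: 0% = DMSO only wells and 100% = clavulanate high control wells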
# * hit, by the source's call; i = inactive; . = no result shown. The list is not random: actives were taken first. Their share in the collection is about 2.4%.
SMILES,TMEM16A act,m5-HT2A agonist,TLR9-MyD88 block,NOD2-RIPK2 inh,TMEM16A inh,TLR4 MyD88 comp,OPRM1 ag,m5-HT2A ag conf,others
COc1cc(/C=C/C(=O)c2ccc3c(c2)OCCO3)cc(Br)c1OCC(=O)N(C)C,i,18*,11,16,i,.,-1,-6,TMEM16A reconf=i;TMEM16A Ca cntr=i;YFP-HEK293 quench=-1.3;ClC-1 rat inh=-44
COc1ccc2oc(C(=O)OCc3c(C)noc3C)c(C)c2c1,i,2,-5,3,i,9,.,.,
O=C(NC(=S)NC1CCCCCCCCCCC1)c1cccnc1,i,17*,-2,-8,i,1,0,1,
Cc1cccc(C(=O)NC2CCN(S(=O)(=O)c3ccccc3)CC2)c1,i,5,-2,8,i,-7,.,.,
CNC(=O)c1ccc(CNC(=O)OCC(F)(F)F)cc1,i,25*,-4,-12,i,2,0,2,
O=C(Nc1ccc2ccccc2c1)C(c1ccc(C(F)(F)F)cc1)n1c(=O)c(-c2cc3ccccc3[nH]2)nc2ccccc21 (configuration not stated),.,-6,.,46*,.,.,.,.,NOD2-RIPK2 conf=40*;BLA counter=65*
CC(C)CC(NS(=O)(=O)OCC(Cl)(Cl)Cl)c1ccccc1 (configuration not stated),i,20*,5,15,100*,.,0.9*,-1,TMEM16A reconf=56%*;TMEM16A Ca cntr=i;YFP-HEK293 quench=-1.1;ClC-1 rat inh=-3
COc1ccc(-c2cc(-c3nc4ccccn4c3NCc3ccccc3)ccc2OC)cc1,i,33*,-5,29*,.,.,1.4*,29*,NOD2-RIPK2 conf=21;BLA counter=6
CC1CC(C)CN(C(=O)CNS(=O)(=O)c2ccc(Br)s2)C1 (configuration not stated),i,-1,2,-9,i,-9,.,.,
CNS(=O)(=O)c1cccc(C(=O)OCC(=O)c2cc(C)n(CC3CCCO3)c2C)c1 (configuration not stated),i,1,-11,-8,.,.,.,.,
CCOC(=O)C(C(=O)OCC)C1N=C(N)N=C2Oc3ccccc3N21 (configuration not stated),i,15*,-6,1,i,6,0,0,
COc1ccc(NC(=O)CC(C)C)c([N+](=O)[O-])c1,i,1,-12,8,i,-1,.,.,
CC(C)(C)OC(=O)NCCCCCNC(=O)c1[nH]cnc1C(=O)N[C@@H](Cc1ccccc1)C(=O)OC(C)(C)C,i,5,7,31*,.,.,.,.,NOD2-RIPK2 conf=16;BLA counter=-9
Cc1ccc2c(c1)C1CN(C)CCC1N2C(=S)NC(=O)c1ccc(Br)cc1 (configuration not stated),i,-4,0,-8,i,6,.,.,
C=C1C(=O)[C@]23C[C@H]1CC[C@H]2[C@]1(C)[C@@H](OC(C)=O)CC[C@@](C)(C(=O)OC)[C@H]1C[C@@H]3OC(C)=O,.,-3,.,59*,.,.,.,.,NOD2-RIPK2 conf=56*;BLA counter=5
S=C1SCN(Cc2cccnc2)CN1Cc1cccnc1,i,-1,2,-3,i,.,.,.,
CCN(C(=O)CSc1nc(-c2cccs2)nc2ccccc12)C1CCS(=O)(=O)C1 (configuration not stated),i,2,-3,-2,.,.,.,.,
CCCN1CCN(CCCNC(=O)c2ccc3nc(N4CCCCC4)sc3c2)CC1,i,-1,0,0,i,.,.,.,
Cc1ccc(/C=C2\Oc3c(ccc(O)c3CN3CCN(C)CC3)C2=O)cc1,i,-6,12,29*,i,12,.,.,NOD2-RIPK2 conf=21;BLA counter=25*
Cc1cccc(C)c1NS(=O)(=O)c1ccc(-c2cnc(C3CC3)o2)cc1,i,-1,-2,23*,25*,.,.,.,TMEM16A reconf=29%*;TMEM16A Ca cntr=i;YFP-HEK293 quench=-1.2;ClC-1 rat inh=-4;NOD2-RIPK2 conf=10;BLA counter=-4
O=C(NCc1ccccc1)C(C1CC1)n1c(=O)c(-c2cc3ccccc3[nH]2)nc2ccccc21 (configuration not stated),.,15*,.,45*,.,.,0,2,NOD2-RIPK2 conf=42*;BLA counter=64*
COc1cc2c(C(=O)N3CCN(c4ccccc4)CC3)c(C)oc2cc1Br,i,3,6,11,i,-6,.,.,TMEM16A reconf=i;TMEM16A Ca cntr=i;YFP-HEK293 quench=-1.2;ClC-1 rat inh=-4
CN1C(=O)CSc2ccc(NC(=O)NCc3ccccc3)cc21,i,-4,6,-1,i,-5,.,.,
Cc1sc2nc(SCc3ccc(C(=O)O)cc3)n(Cc3ccco3)c(=O)c2c1C,i,16*,-7,-3,25*,.,0,8,TMEM16A reconf=30%*;TMEM16A Ca cntr=i;YFP-HEK293 quench=-1;ClC-1 rat inh=-24
N#Cc1ccccc1S(=O)(=O)N1CCN(C(=O)CCc2ccccc2)CC1,i,6,-5,-7,.,.,.,.,
CCCN(CC(=O)Nc1ccc(Cl)cc1Cl)Cc1cc(=O)n2ccsc2n1,i,-3,7,10,i,-8,.,.,
COCCN1C(=O)N(c2cccc(OC)c2)C(=O)C1CC(=O)Nc1cccc(F)c1 (configuration not stated),i,-2,-6,4,i,.,.,.,
Cc1sc2nc(COC(=O)c3ccc(N4CCCC4)c([N+](=O)[O-])c3)[nH]c(=O)c2c1C,i,-2,-6,2,i,-3,.,.,
Cc1cc(-c2ccc3ccccc3c2)n2ncnc2n1,i,21*,-3,-1,i,1,0,1,
COc1ccc(C(C)=O)cc1CSc1nc2ccccc2c(=O)n1-c1ccccc1C,i,-1,-3,24*,i,11,.,.,NOD2-RIPK2 conf=-2;BLA counter=-2
